Source: PubChem BioAssay
B2AR arrestin = qHTS assay of beta-arrestin-biased ligands of beta2-adrenergic receptor; Potency, µM (series often up to 46.1 µM), without a hit: at the highest dose activation, actives largely listed as activators; Beta-2 adrenergic receptor (Homo sapiens), P07550; beta-arrestin recruitment to beta2AR, cell-based reporter; AID 492947, 2010; 0.02% of 330,000 active;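 also: potency is read from the fitted curve at half-maximal effect; 0% = DMSO controls and full agonism = EC100 isoproterenol or metaproterenol; nearly all actives have a fitted effect of over 65% in size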
RGS4 inhibitor = Inhibitors of Regulator of G Protein Signaling (RGS) 4: qHTS | Transcreener GDP fluorescence polarization, RGS4-accelerated GTP hydrolysis | 0.039% of 390,000 active | Potency, µM (highest dose often 114 µM), without a hit: top-dose activity change, negative = inhibition, actives largely listed as inhibitors | Regulator of G-protein signaling 4 (Homo sapiens), P49798; also: potency is read from the fitted curve at half-maximal effect; % is scaled to controls: 0 for no effect and ±100 for the full control effect; nearly all actives have a fitted effect of over 75% in size
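MLSMR compounds (23 nl, pin-transferred) preincubated 10 min at room temperature with a 500nM (2x) first reagent, then RGS4 at 900nM (2x) plus Transcreener GDP mix added; fluorescence polarization (620/688 nm) read before and after 90 min at 30 °C.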
BRCA1 expr act = qHTS Assay to Identify Small Molecule Activators of BRCA1 Expression; MCF7-BRCA1-FFLuc reporter, luminescence, 48 h; response scale: scaled: vehicle 0%, 10 µM genistein 100%; Potency, µM (titrated, usually from 46.1 µM), for inactives: top-dose activation, actives largely listed as activators; 1.1% of 380,000 active; AID 624202, 2012; also: potency is read from the fitted curve at half-maximal effect; nearly all actives have a fitted effect of over 80% in size
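Activators of BRCA1 expression were detected as increased firefly luciferase luminescence in engineered MCF7 cells after 48 h compound incubation. Signals were scaled to genistein 10 microM as full activation.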
PTHR1 ag = qHTS for PTHR1 Agonists: Primary Screen | Parathyroid hormone/parathyroid hormone-related peptide receptor (Homo sapiens), Q03431 | HEK293 GP2 PTHR1 cells, GloSensor cAMP luminescence, 1 h | Potency, µM (highest dose often 115 µM), inactives show at the top dose activation, hits mostly activators | 0.075% of 410,000 active; also: potency is read from the fitted curve at half-maximal effect; nearly all actives have a fitted effect of over 55% in size
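HEK-293-derived GP2 cells expressing PTHR1 and a GloSensor cAMP reporter, 3,000/well, plated overnight, given luciferin plus IBMX (each 0.5 mM as added) for 1 h at 37 °C, then compound for 1 h at 37 °C. Luminescence was read after 15 min at room temperature.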
DRD3 agonist = qHTS of D3 Dopamine Receptor Agonist: qHTS | max activation, % | 0.58% of 410,000 active | D3R DiscoveRx beta-arrestin cells, luminescence, 90 min | D(3) dopamine receptor (Homo sapiens), P35462; in the data active = max activation above about 30%; also: 0% is about no effect
Target sequence (P35462 whole entry, looked up): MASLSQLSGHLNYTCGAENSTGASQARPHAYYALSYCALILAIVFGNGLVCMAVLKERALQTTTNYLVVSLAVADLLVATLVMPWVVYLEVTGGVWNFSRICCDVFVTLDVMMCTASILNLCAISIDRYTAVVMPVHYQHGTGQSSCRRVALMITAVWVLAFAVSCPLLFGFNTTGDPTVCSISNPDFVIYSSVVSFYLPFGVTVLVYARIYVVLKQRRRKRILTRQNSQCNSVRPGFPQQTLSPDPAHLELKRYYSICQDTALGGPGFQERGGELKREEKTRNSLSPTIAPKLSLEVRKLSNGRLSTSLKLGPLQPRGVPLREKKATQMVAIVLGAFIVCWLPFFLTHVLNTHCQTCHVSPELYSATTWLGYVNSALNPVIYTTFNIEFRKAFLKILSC
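Cells at 1500/well, incubated overnight, then treated with pinned compounds (dopamine as control) for 90 min at 37 degrees C. DiscoveRx reagent added for 30 - 60 minutes at room temperature; luminescence read.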
DRD3 antagonist = qHTS of D3 Dopamine Receptor Antagonist: qHTS; D(3) dopamine receptor (Homo sapiens), P35462; D3R cells, DiscoveRx beta-arrestin luminescence, antagonist mode; hits give low values; max response, negative = inhibition, %; 2.5% of 360,000 active; AID 652054, 2013; in the data active = max response below about -50%; inconclusive = no clear call, values can overlap the other calls; also: % is scaled to controls: 0 for no effect and ±100 for the full control effect
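Cells plated overnight at 1500 cells/well, then exposed to library compounds with dopamine controls for 90 minutes at 37 degrees C. DiscoveRx reagent added for 30–60 minutes at room temperature; luminescence read, quantitative HTS format.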
* marks the source's active call; other numbers are inactive results; i = inactive; u = inconclusive; x = no result given; [ ] = dose if it differs, or a comment. Sampled rows, rich in hits. Any-hit rate of the full collection: about 3.7%. Unless noted, calls follow the shape of the dose curve; as a rule, active = well fitted curve in the direction sought with a large enough effect; inconclusive = small, poorly fitted or top-dose-only effect, or another doubt; inactive = no such curve, though single readings can be large; an effect the other way counts as inactive or inconclusive.

SMILES	B2AR arrestin	RGS4 inhibitor	BRCA1 expr act	PTHR1 ag	DRD3 agonist	DRD3 antagonist
CCNC(=O)C1(C)CCCN1C(=O)c1ccc(F)c(Cl)c1 (stereo not given)	x	x	0%	-27%	9	27
CC(=O)N1N=C(c2ccc(C)cc2)CC1c1ccco1 (stereo not given)	-1%	-12%	13µM*	-9%	18	5
CCCc1cc(N2CCCC(C(=O)Nc3c(OC)cccc3OC)C2)n2ncnc2n1 (stereo not given)	0%	28%	-1%	24%	31*	-5
CC1=NN(C(N)=S)C(=O)C1N=Nc1cccc(C(=O)O)c1 (stereo not given)	0%	8%	-33%	i	-14	-23
O=C(c1ccc(N2C(=O)c3ccccc3C2=O)cc1)N1CCCCC1	-1%	1%	19%	i	22	8
CC1(C)CC(=O)C(C=Nc2ccc(N)cc2)=C(O)C1	0%	-22%	-26%	-1%	5	-1
COc1ccc(Cc2nc3ccc(C(=O)NC(C)C)cc3o2)cc1	x	-4%	87%	-56%	4	11
C=CCOc1ccc(C(=O)Nc2ccccc2C(=O)NCc2cccnc2)cc1	0%	-6%	-48%	i	-20	12
CCOC(=O)C(CCSC)Nc1nc(Cl)nc(Nc2ccc(Cl)cc2)n1 (stereo not given)	x	3%	-17%	i	-13	-58*
CC(=O)Nc1cc(-c2cccnc2)cn2c(-c3ccc(F)cc3)cnc12	x	x	0%	-10%	2	0
CC1(C)OC(=O)C(=CNc2ncccn2)C(=O)O1	0%	-7%	2%	i	-16	-68*
CC(C)=CCC[C@](C)(O)C1CC[C@]2(C)C1[C@H](O)CC1[C@@]3(C)CC[C@H](O[C@@H]4O[C@H](CO)[C@@H](O)[C@H](O)[C@H]4O[C@@H]4O[C@H](CO)[C@@H](O)[C@H](O)[C@H]4O)C(C)(C)C3CC[C@]12C (stereo not given in full)	0%	11%	9%	-20%	-19	-61*
Cc1ccnc(SCc2ccc([N+](=O)[O-])cc2)n1	0%	-18%	54%	-12%	-4	-57*
O=C(N=C1c2ccccc2CN1c1ccc(F)c(Cl)c1)c1cccnc1Cl	0%	x	x	x	x	x
CC(=O)NC(=S)Nc1ccc([N+](=O)[O-])cc1C	0%	-2%	6%	-6%	-7	-18
CCOC(=O)CCNC(=O)N1CCN(S(=O)(=O)c2ccc3c(ccn3C)c2)CC1	x	-6%	0%	i	2	x
C[C@H](CO)N1C[C@H](C)[C@H](CN(C)S(=O)(=O)c2ccc(-n3cccn3)cc2)OCc2cnnn2CCCC1=O	x	x	0%	-26%	3	20
Cc1cccc(C)c1NC(=O)c1c[nH]c2ccccc12	0%	-5%	3.5µM*	-12%	-7	2
COc1cc(OC)c(OC)cc1CN1CCCC(C(=O)c2sccc2C)C1 (stereo not given)	0%	8%	-35%	-17%	-38	-93*
NC(=O)c1sc2nc3c(cc2c1N)CCC3	0%	7%	8.9µM*	i	5	18
Cc1ccc(SCCC(=O)N2CCC(C)CC2)cc1	11%	18%	10µM*	-34%	3	-20
COc1cccc(-c2nc3ccc(C(=O)N4CCCC(O)C4)cc3o2)c1 (stereo not given)	-1%	20%	3.2µM*	-36%	-3	-13
Cc1ccc(OCCNc2cc(N3CCN(CCO)CC3)ccc2[N+](=O)[O-])cc1C	-1%	-10%	-41%	i	-9	-56*
C[C@H](NC(=O)c1nc[nH]c1C(=O)N[C@@H](Cc1ccccc1)C(=O)OC(C)(C)C)c1ccccc1	0%	7%	-79%	-24%	-43	-58*
Cc1ccc(-n2c(-c3cc(-c4ccco4)[nH]n3)n[nH]c2=S)c(Br)c1	0%	-28%	-7%	i	12	-4
